Measurements taken from PubChem BioAssay (NCI).
Compounds without any hit were thinned out: in the full panel of roughly 83,000, 20% have a hit.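 96-well plates, one dose, 48 hours. Percent growth reported; active if below 10.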 Values without a mark were called inactive. Activity calls are given as the source filed them.

Tested on: SR leukemia
Assay: NCI-60 one-dose screen, 48 h (100 = growth as untreated, 0 = no growth, -100 = all killed)
Settings: 10 µM unless noted

Point of comparison: CNC(=O)c1ccccc1Sc1ccc2c(/C=C/c3ccccn3)n[nH]c2c1, growth 10.4%. Against it:
- COc1ccc(C2C3CCc4ccccc4C3=NN2C(=O)c2cc(OC)c(OC)c(OC)c2)cc1O (centres undefined) — higher, 64.2%
- CCOC(=O)c1ccc(NC(=O)NC2=NCCS2)cc1 — higher, 17.6%
- CC(C)COC(=O)NC(C)(C)C — higher, 91.5%
- Cn1c(=O)c2[nH]c(Cc3ccc4c(c3)OCO4)nc2n(C)c1=O — higher, 120%
- Nc1nc(N)c2c(n1)NC(c1sc(Cl)nc1Cl)CC(c1ccc3c(c1)OCO3)=N2 (centres undefined) — higher, 17.1%
- Cc1ccccc1N1C(c2ccccc2)=NNC12C=CC(=O)c1c(O)cccc12 (centres undefined) — higher, 97%
- Nc1nc(N)c2c(n1)NC(c1sc(Cl)nc1Cl)CC(c1ccccc1)=N2 (centres undefined) — higher, 19.9%
- C=CC[C@]1(O)CC[C@H]2[C@@H]3CCc4cc(O)ccc4[C@H]3CC[C@@]21C — higher, 38.4%
- COS(=O)(=O)CCN(CCOS(C)(=O)=O)S(C)(=O)=O — higher, 95.5%
- COC1CC(N)C2OC(c3ccccc3)OCC2O1 (centres undefined) — higher, 98%
- COc1ccc2[nH]cc(C(c3ccc(Cl)cc3)N3CCCC3)c2c1 (centres undefined) — higher, 59.9%
- CCOP(=O)(O)OP(=O)(O)OCC — higher, 91.2%
- COc1cccc(/C=N/N=C(N)N)c1 — higher, 93%
- COc1ccc(C2CC(c3ccc(Nc4ccnc5cc(Cl)ccc45)cc3)=NN2c2ccccc2)cc1 (centres undefined) — higher, 81%
- CC1=C(O)C(=O)C(c2c(C)cc(C)c(Br)c2C)=C(O)C1=O — higher, 48.9%
- FC(F)(F)C1=NNC(c2ccc3ccccc3c2)=NN1 — higher, 95%
- NC(N)=N/N=C\c1ccc(OCc2ccccc2)cc1 — higher, 75.4%
- COc1ccc(NC(=O)C2c3ccccc3C(=O)N(CC(C)C)C2c2cccs2)cc1 (centres undefined) — higher, 96.5%
- NC(N)=N/N=C\c1cccc(OCc2ccccc2)c1 — higher, 19.4%
- CS(=O)(=O)Nc1cc(-c2cc3ncc(C#N)c(Nc4ccc(Oc5ccccc5)c(Cl)c4)c3s2)cnc1Cl — higher, 20.5%
- CC(=O)[C@H]1CC[C@H]2[C@@H]3CC[C@H]4CC=CC[C@]4(C)[C@H]3CC[C@]12C — higher, 68.9%
- COc1cccc(NC(=O)[C@H](C(C)C)n2c(=O)[nH]c3ccccc3c2=O)c1 — higher, 95.8%
- CC(C)N1CCN(c2ccncc2S(=O)(=O)N2CCN(C)CC2)CC1 — higher, 93.5%
- [O-]/[N+](=C\c1ccccc1)CC1(O)CCCCC1 — higher, 99.5%
- CCc1ccc(-c2ccc(NC3CCCCCC3)nn2)cc1S(N)(=O)=O — higher, 103%
- CCCCCCCCCCCCCCC(C(=O)OCC)C(=O)OCC — higher, 116%
- O=C(Nc1ccc2[nH]c3ccccc3c2c1)c1ccccc1Cl — higher, 17.6%
- CN(C)c1ccc(/C=C(\C#N)c2nc3ccccc3n2C)cc1 — higher, 29.2%
- O=C(CS)OCC(COC(=O)CS)(COC(=O)CS)COC(=O)CS — higher, 38.6%
- CCN(CC)CCC(CNc1ccnc2cc(Cl)ccc12)c1ccc(O)cc1 (centres undefined) — higher, 47.5%

In the case of C=C1NC(=O)C(C(C)CC)NC(=O)C2CSCC(NC(=O)CCC(=O)O)C(=O)NC(Cc3ccccc3)C(=O)NC(C)C(=O)NC(CC(C)CC)C(=O)NC(C(=O)NC(Cc3ccccc3)C(=O)N3CCCC3C(=O)N2)C(C)OC(=O)C(CO)NC(=O)C(C(O)COC)N(C)C(=O)C(C(C)C)NC(=O)C(CC(C)CC)NC1=O (centres undefined), the growth is reported as 12.5% [6 µM].

With Cc1nc2c(-c3cnc(N)nc3)nc(N3CCOCC3)nc2n1C(C)C the growth was 7% (active).
For Cc1nc2ccc(Nc3nc(NCCN4CCOCC4)nc(Nc4ccc(F)cc4)n3)cc2n1Cc1ccccc1, the growth was 0.147% (active).
In the case of Cc1ccc(NC(=O)c2nc(S(C)(=O)=O)oc2-c2ccc(F)cc2)cc1Nc1ccc2ncn(C)c(=O)c2c1, the growth is reported as -12.5% (active).
In the case of C[C@@H]1C[C@H](N)C[C@H](c2ccncc2NC(=O)c2ccc(F)c(-c3c(F)cccc3F)n2)C1, the growth is reported as -17.7% (active).
In the case of COC(=O)C(CCC(=O)CCl)N1C(=O)c2ccccc2C1=O (centres undefined), the growth is reported as 8.24% (active).
With C#CC[C@@H]1C[C@]2(C)[C@H]3CC=C4[C@H]5[C@@H](C)[C@H](C)CC[C@]5(C(=O)NCCCCN)CC[C@@]4(C)[C@]3(C)CC[C@H]2C(C)(C)[C@H]1OC(C)=O the growth was -19.2% (active).
For CC(=O)N1N=C(c2ccc(C)cc2)CC1c1cn(-c2ccccc2)nc1-c1cccc(Nc2ccnc3cc(Cl)ccc23)c1 (centres undefined), the growth was -4.15% (active).
